Measurements reported in ChEMBL document CHEMBL1157539, “Thousands of chemical starting points for antimalarial lead identification” (Nature, 2010).

Assays:
Type in all cases: functional
Plasmodium falciparum [1] = test: GSK_TCMDC: Inhibition of Plasmodium falciparum 3D7 in whole red blood cells, using parasite LDH activity as an index of growth. Test compounds present at 2uM
Plasmodium falciparum [2] = test: GSK_TCMDC: Inhibition of Plasmodium falciparum Dd2 in whole red blood cells, using parasite LDH activity as an index of growth. Test compounds present at 2uM
HepG2 = test: GSK_TCMDC: Percent inhibition of human HepG2 cell line. Test compounds present at 10uM.

SMILES	Inhibition (Plasmodium falciparum [1])	Inhibition (Plasmodium falciparum [2])	Inhibition (HepG2)
N#Cc1cncc(-c2nc3c(N4CCC(Cc5ccccc5)CC4)cccc3n2C2CCNC2)c1.O=C(O)C(F)(F)F (configuration not stated)	88%	7%	5%
COc1cc(Cc2cnc(N)nc2N)cc(OCCCCCC(N)=O)c1OC	90%	0%	0%
COc1cc(-c2nc3c4ccccc4c4ccccc4c3[nH]2)cc(OC)c1OC	90%	10%	4%
O=C(Nc1cccc(-c2ccc(NCCCN3CCCC3)nc2)c1)c1ccccc1	100%	21%	22%
O=C(/C=C/c1ccc(Cl)c(Cl)c1)NCCCCCN1CCC(NC(=O)c2ccc([N+](=O)[O-])cc2)CC1	100%	6%	36%
O=C(/C=C/c1ccc(I)cc1)NCCCCCN1CCC(c2c[nH]c3ccc(O)cc23)CC1	97%	1%	14%
CCOc1cc(C(=O)NCCCN2CCN(c3cccc(Cl)c3)CC2)ccc1-c1nc2cc(Cl)c(F)cc2[nH]1	96%	19%	16%
Cc1ccc(C)c(NC(=O)NC2CCN(c3ccnc(Nc4ccc(F)cc4)n3)C2)c1 (configuration not stated)	100%	74%	0%
Clc1ccc2c(NN=Cc3cccs3)ccnc2c1	100%	96%	0%
COc1ccc(-c2cc(C(=O)Nc3ccc(CCCN(C)Cc4ccc(OC)c(OC)c4)cc3)c3ccccc3n2)cc1	92%	47%	40%
O=C(CN1CCCC1)Nc1cccc(C(=O)Nc2cccc(C(F)(F)F)c2)c1	95%	83%	9%
C=C1N(C)c2cc([N+](=O)[O-])c(N)cc2C1(C)C	98%	83%	22%
CC(=O)c1sc(NC(=O)Nc2ccc(C)cc2C)nc1C	96%	68%	5%
Cc1[nH]c(C)c(-c2ccc(OCc3ccc(F)cc3)cc2)c(=O)c1Cl	95%	96%	0%
CCN(CC)CCCNCc1ccc(-c2ccc(C(F)(F)F)cc2)cc1	95%	35%	53%
Clc1ccc(Nc2nc(NCc3ccccc3)nc(N/N=C/c3ccccn3)n2)cc1	99%	91%	41%
COc1ccc(C(=O)N2CCC(C(=O)NC(C)c3ccc(-n4ccnc4)cc3)CC2)c2ccccc12 (configuration not stated)	83%	79%	12%
Cc1ccccc1OCCCN1CCN(CC(c2ccc(F)cc2)N2CCN(C(C)C)CC2)CC1.Cl (configuration not stated)	99%	64%	20%
O=C(NC1CCN(Cc2ccc(Cl)cc2)CC1)c1cn(-c2ccccc2)nc1-c1cccnc1	93%	9%	13%
CN1CCC(NCc2ccc(-c3ccc(S(=O)(=O)NCc4ccccc4)s3)cc2)CC1.O=C(O)C(F)(F)F	99%	95%	77%
N#Cc1ccc(N/C(=N\c2ccccc2Cl)NC2CCN(Cc3ccccc3)CC2)c(O)c1	100%	97%	31%
Cl.N=c1n(Cc2ccccc2)c2ccccc2n1CC(O)c1ccc(Cl)cc1 (configuration not stated)	96%	75%	26%

SMILES	Inhibition (Plasmodium falciparum [1])	Inhibition (Plasmodium falciparum [2])	Inhibition (HepG2)
CCN(CC)c1ccc(C(=O)Cn2ccc(=N)cc2)cc1	84%	64%	92%
COc1ccc(S(=O)(=O)NCCC2CCN(CCCCCNC(=O)C=Cc3ccc(Cl)c(Cl)c3)CC2)cc1	87%	0%	36%
Cc1cc(C(F)(F)F)n2nc(C(=O)N(Cc3cncn3Cc3ccccc3F)CC3CC3)cc2n1	100%	100%	0%
COc1ccccc1OCCN(CC(O)COc1cccc2[nH]c3ccccc3c12)CC(O)COc1cccc2[nH]c3ccccc3c12 (configuration not stated)	97%	96%	16%
O=C(NC1CCCC1)c1ccc(N2CCC(NCc3cccc(C(F)(F)F)c3)CC2)cc1	87%	75%	11%
CCOC(=O)c1c(C)noc1Nc1cccc(C)c1C	98%	0%	8%
Cl.N#Cc1cccc(C(O)C2CN(CCC3CCCCC3)CCC2(O)c2ccccc2)c1 (configuration not stated)	98%	100%	0%
CCOC(=O)c1cn(CC)c2cc(F)c(OC3CC4CCC3(C)C4(C)C)cc2c1=O (configuration not stated)	91%	70%	0%
COc1ccc2[nH]c(C)cc(=NN=Cc3ccncc3)c2c1	100%	68%	6%
Cc1ccc(C)c2c1[nH]c1ccc(C3=NCCN3)cc12.Cl	100%	0%	29%
Cc1nc2nc(N)nc(N)c2c(C)c1Cc1cccc(F)c1.Cl	96%	1%	65%
CCC(CC)n1c(C)cc2c3c(N)nc(N)nc3ccc21	95%	95%	61%
O=C(/C=C/c1ccc(C(F)(F)F)cc1)NCCCCCN1CCC(c2c[nH]c3ccccc23)CC1	100%	22%	96%
COC(=O)c1ccc2c(c1)nc(Nc1cccc(F)c1)n2CC(O)c1ccccn1 (configuration not stated)	99%	96%	0%
COc1ccc(CN2CCC(NCc3cccc(C(F)(F)F)c3)CC2)cc1.O=C(O)C(F)(F)F	99%	8%	6%
Cc1[nH]c(C)c(-c2ccc(-c3ccc(OC(F)(F)F)cc3)nc2)c(=O)c1Br	97%	97%	26%
CON=Cc1ccn(-c2ccc(O)c3c2C[C@H]2C[C@H]4[C@H](N(C)C)C(O)=C(C(N)=O)C(=O)[C@@]4(O)C(O)=C2C3=O)c1.O=S(=O)(O)O	96%	70%	3%
O=C(OCc1ccccn1)c1nc2ccccc2[nH]1	92%	97%	63%
CC(C)(CNCc1ccc(OC(F)(F)F)cc1)c1nc(-c2ccc(Cl)c(O)c2)c(-c2ccncc2)[nH]1.Cl	100%	99%	38%
CCCCC1=CC2C(=O)C(C(=O)OC)=CN=C2C=C1OCc1ccccc1 (configuration not stated)	99%	98%	7%
NCCCNc1nccc(N2CCc3ncnc(Nc4ccc(OCc5cccc(F)c5)c(Cl)c4)c3C2)n1	98%	93%	18%
Cc1[nH]c(C)c(-c2ccc(-c3ccc(OC(F)(F)F)cc3)cc2)c(=O)c1Cl	98%	97%	24%

SMILES	Inhibition (Plasmodium falciparum [1])	Inhibition (Plasmodium falciparum [2])	Inhibition (HepG2)
CCC(CC)(Cc1ccccc1)NC(=O)[C@H](CC1CCCCC1)Nc1ccc(C#N)c2ccccc12.O=C(O)C(F)(F)F	95%	76%	4%
O=C(Cc1ccc(Cl)cc1)NC1CCN(c2ccnc3cc(Cl)ccc23)C1.O=C(O)C(F)(F)F (configuration not stated)	82%	99%	13%
CN(C)CCN(C)Cc1ccc(-c2cccc(NC(=O)c3cccc(C#N)c3)c2)cc1.O=C(O)C(F)(F)F	94%	11%	23%
Br.CC1(C)NC(N)=NC(=N)N1OCCCOc1cccc2ccccc12	95%	86%	67%
COc1cc2ncnc(Nc3ccc(OCc4ccccc4)c(I)c3)c2cc1OC.Cl	98%	62%	11%
CCCCCCN1CCN(Cc2cccc(NC(=O)c3cc4ccccc4s3)c2)CC1.O=C(O)C(F)(F)F	93%	68%	20%
CCC[C@@H]([C@@H](CC1CCC(C)CC1)C(=O)N[C@@H](CCCCNC(=O)c1ccccn1)C(=O)Nc1nccs1)N(O)C=O (some centres not stated)	100%	79%	25%
CCOc1cc(CC)ccc1C1CCN(CCCCNC(=O)c2ccc(NC(=O)c3ccc(C#N)cc3)cc2)CC1	91%	50%	55%
COc1cc2cc(Cc3cnc(N)nc3N)ccc2c(OC)c1OC.Cl	97%	2%	1%
Cl.N=C(N)c1ccc(OCc2cccc(COc3ccc(C(=N)N)cc3I)c2)c(I)c1	100%	100%	7%
Cc1cccc2nc(-c3ccc(-c4ccc(CNCC(C)C)cc4)cc3)[nH]c12.O=C(O)C(F)(F)F	100%	90%	14%
O=C(CCc1nc2c(cnn2-c2ccccc2)c(=O)[nH]1)NC1CCSc2ccccc21 (configuration not stated)	95%	52%	10%
CCC(CO)NCC(O)Cn1c2ccc(Cl)cc2c2cc(Cl)ccc21 (configuration not stated)	96%	88%	11%
CC(C)(C)c1ccc(NC(=O)N[C@@H]2CCN(c3ccnc4ccccc34)C2)cc1.Cl	100%	96%	23%
CCC[C@@H]([C@@H](CC1CCCCC1)C(=O)N[C@@H](CCCCNS(C)(=O)=O)C(=O)Nc1nccs1)N(O)C=O	100%	74%	0%
COc1ccc(Nc2cc(C)nc(NCc3ccc4c(c3)OCO4)n2)cc1	99%	78%	26%
NC1CCN(Cc2ccc(-c3cccc(-c4nc5cc(F)ccc5[nH]4)c3)cc2)C1.O=C(O)C(F)(F)F (configuration not stated)	100%	16%	47%
O=C(Nc1ccc(CN2CCOCC2)cc1)c1ccc(-c2ccc(Cl)cc2)o1	98%	11%	22%
CN1CCC(C(=O)Nc2cccc(-c3ccc(-c4nc5cc(C(F)(F)F)ccc5[nH]4)cc3)c2)CC1	100%	99%	38%
Oc1ccc(-c2nc3c4cc(I)ccc4c4ccc(I)cc4c3[nH]2)cc1	98%	51%	0%
